Compound activity from PubChem.
CHO-K1 Ca ag: nonselective activator or artifact in parental CHO-K1 cells; Fluo-8 calcium fluorescence; scaled to maximal ATP response, vehicle zero; AID 602248; actives 0.48% (n = 360,000); activation, % at 3 µM; in the data active means activation above about 15%;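 further: untransfected CHO-K1 host cells lacking M1 receptor as counterscreen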
CHRM1 PAM: potentiates human M1 receptor response to acetylcholine; P11229; CHO-K1 hM1, Fluo-8 calcium fluorescence, ACh EC20; 0% = ACh EC20, 100% = maximal ACh; activation, % at 3 µM; actives 0.088% (n = 360,000); AID 588819; in the data active means activation above about 19%, passing the limit was not always enough
Target sequence (P11229 whole entry, looked up): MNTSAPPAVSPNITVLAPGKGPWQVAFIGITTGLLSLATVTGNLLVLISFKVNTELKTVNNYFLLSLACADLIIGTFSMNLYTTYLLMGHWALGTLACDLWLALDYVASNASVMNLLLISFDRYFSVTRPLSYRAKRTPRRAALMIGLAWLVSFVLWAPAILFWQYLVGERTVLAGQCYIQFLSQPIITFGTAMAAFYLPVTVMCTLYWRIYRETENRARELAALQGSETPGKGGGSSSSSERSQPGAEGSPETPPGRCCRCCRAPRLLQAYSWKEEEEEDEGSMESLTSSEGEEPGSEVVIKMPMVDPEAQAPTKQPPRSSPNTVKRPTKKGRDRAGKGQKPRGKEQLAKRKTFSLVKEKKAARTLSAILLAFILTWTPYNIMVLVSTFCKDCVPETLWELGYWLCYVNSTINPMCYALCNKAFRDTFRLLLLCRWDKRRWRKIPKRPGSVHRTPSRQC
CHRM1 antagonist: antagonists of human M1 muscarinic receptor; P11229; CHO-K1 hM1, Fluo-8 calcium fluorescence, ACh EC80 antagonist; inhibition, % at 3 µM; actives 1.3% (n = 360,000); AID 588852;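 active means percent inhibition above its own plate's cutoff, namely the mean of that plate's compound wells plus 3 SD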;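 further: peak over basal fluorescence ratio during 140 s after agonist addition; 0% = ACh EC80 plus DMSO and 100% = DMSO alone without agonist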
M1 PAM parental: counter-screen for M1 PAMs: effect in parental CHO-K1 cells | ATP EC20, Fluo-8 calcium fluorescence; 0% at ATP EC20, 100% at ATP max | activation, % at 3 µM | actives 0.02% (n = 360,000) | AID 602247;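 active means activation above the run cutoff, the mean activation of all test compounds plus 3 SD, cut at about 40% in these data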;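 further: peak over basal fluorescence ratio in a 140 s read after ATP addition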
CHRM1 agonist: agonists of human M1 muscarinic receptor; CHO-K1 hM1, Fluo-8 calcium fluorescence, agonist mode; 0% DMSO, 100% acetylcholine EC100; activation, % at 3 µM; actives 0.33% (n = 360,000);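 active means activation above the run's mean compound activation plus 3 SD, cut at about 16% in these data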;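 further: peak over basal fluorescence ratio within a 140 s kinetic read after compound addition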
CHO-K1 Ca antag: counter-screen for M1 antagonists: effect in parental CHO-K1 cells | ATP-induced calcium, Fluo-8 fluorescence | inhibition, % at 3 µM | actives 0.6% (n = 360,000);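 active means inhibition above a per-plate cutoff, the plate's mean sample inhibition plus 3 SD, cut at about 24% in these data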;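 further: 0% = DMSO plus EC80 ATP and 100% = DMSO alone without ATP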
Active calls of the source: *. Compounds with a hit are over-represented: about 2.3% of the library has one in this group of screens.

SMILES	CHO-K1 Ca ag	CHRM1 PAM	CHRM1 antagonist	M1 PAM parental	CHRM1 agonist	CHO-K1 Ca antag
O=C(c1cc2nc(-c3ccccc3)cc(-c3ccccc3)n2n1)N1CCCC1	16.3*	-3.6	11.2	18.1	-6.8	1.7
C/C(=N/NC(=O)CNC(=O)c1ccccc1F)c1ccc2c(c1)CCCC2	-0.3	6.5	2.3	-4.1	-10.1	0.4
COc1ccc(NC(=O)/C(C#N)=C/c2ccc(Br)o2)cc1	0.4	7.1	-9.9	6.8	-1.1	-10.0
CCN1CCN(CCCNC(=O)C2CCN(c3nnc(-n4cccc4)s3)CC2)CC1	0.1	7.1	-15.4	-8.5	-4.9	-4.9
O=C(Cn1c(-c2ccccn2)nc2ccccc21)N/N=C/c1ccccn1	3.7	-8.3	14.5	-14.1	0.1	29.9*
CCNC(=O)Nc1cc(S(=O)(=O)Nc2ccc(OC)cc2)ccc1N1CCOCC1	14.1	-10.6	26.0	-18.3	6.2	27.8*
Cn1c(=O)c(N)c2c3c(c(Br)ccc31)C(=O)c1ccccc1-2	31.7*	-2.1	12.7	13.6	16.2*	0.8
CCN(Cc1ccccc1)C(=O)c1nn(-c2ccc(OC)cc2)c(=O)c2c1c1ccccc1n2C	7.0	-18.6	22.5*	-7.0	-7.3	14.6
CN1CCN(c2nc(-c3cccs3)cc(C(F)(F)F)n2)CC1	1.7	-21.2	70.5*	19.7	-3.5	-9.6
Cc1ccc(NC(=S)NC2CCSc3ccccc32)cc1C (stereo not given)	0.8	-22.1	79.1*	-8.9	-4.6	14.5
c1ccc(C2[C@H]3CN(Cc4cccnc4)[C@H](c4ccccc4)C34CC2(c2cccnc2)C4)cc1 (stereo not given in full)	-0.7	-31.2	39.9*	-7.7	-10.6	-3.0
COc1ccc(NS(=O)(=O)c2ccc(OCC(=O)N3CCOCC3)cc2)cc1	3.1	-2.3	3.1	17.6	-0.1	3.8
CCn1c(SC(C)C)nnc1-c1cc(-c2ccccc2)sc1N	-0.2	0.8	3.4	-9.3	-5.0	27.8*
O=S1(=O)c2ccc(Br)cc2N2CCC[C@@H]2CN1Cc1ccc(Cl)cc1	0.3	-23.2	24.2*	-7.7	-6.2	3.3
CC1CCC(C(C)C)C(OC(=O)C[n+]2cccc(C(N)=O)c2)C1 (stereo not given)	-0.6	-7.1	-14.3	12.0	-6.2	-0.6
CCOc1ccc(/C=C2\CCCc3c2nc2ccccc2c3C(=O)O)cc1OC	45.4*	-6.5	7.2	6.5	52.7*	11.1
O=C(CCN1CCN(C(c2ccccc2)c2ccccc2)CC1)N/N=C/c1ccc(O)cc1	1.6	-26.9	36.9*	9.9	-10.8	-3.3
COc1ccc(CC(=O)Nc2ccccc2-c2ccccc2)cc1OC	5.3	0.6	-1.5	19.4	-2.8	0.5
COc1ccc(Nc2ncnc3ccccc23)cc1	0.8	9.4	-12.3	13.6	-1.9	-14.0
COc1cccc(/C=C/C(=O)OCC(=O)NC(=O)NC2CCCCC2)c1	1.5	4.6	-3.9	9.0	-3.6	-1.3
CCC1CCCCN1CCCNC(=O)Cn1c2ccccc2c2nc(=O)cc(C)n21 (stereo not given)	0.4	-0.4	-9.4	2.8	-5.7	-14.1
O=C(c1ccccc1)N1CCN=C1c1ccccc1	0.2	2.0	5.7	23.0	-3.7	-9.9
CCCCN(C(=O)c1ccc(S(=O)(=O)N(CC)CC)cc1)c1c(N)n(CCC)c(=O)[nH]c1=O	0.5	-3.8	3.2	-3.7	-4.8	-15.5
COc1ccc(-c2cc(C(=O)N(C)Cc3cccc(OC)c3OC)c3ccccc3n2)cc1OC	6.0	-8.1	12.9	-16.6	-2.7	3.0
Cc1cccc(OCC(=O)NCCNC(=O)c2ccccn2)c1	0.2	5.0	-6.3	-15.1	-1.9	3.8
SMILES	CHO-K1 Ca ag	CHRM1 PAM	CHRM1 antagonist	M1 PAM parental	CHRM1 agonist	CHO-K1 Ca antag
COCCNC(=O)C1(C)CCN(C(=O)c2cccc(C)c2C)C1 (stereo not given)	0.4	-5.4	1.9	7.3	-3.3	-8.5
CC(C)c1ccc(N=c2c([N+](=O)[O-])nn(-c3ccc4c(c3)OCCO4)n2O)cc1	8.6	-24.2	38.5*	9.3	-4.7	-11.8
CCC1(c2ccccc2)NC(=O)N(CC(=O)Nc2ccccc2C(=O)NC2CC2)C1=O (stereo not given)	1.7	10.4	-11.1	26.2	0.1	-16.1
CCOc1ccc(S(=O)(=O)N2CCC(C(=O)N3CCCC3)CC2)cc1C	4.0	8.7	-15.3	8.6	-2.7	-16.2
Cc1noc(C(C)C)c1C(=O)Nc1ccc(-c2nnc3n2CCCCC3)cc1	0.1	-15.8	32.5*	5.5	-8.8	-9.3
O=C(Nc1ccccc1)c1cc(S(=O)(=O)Nc2cccnc2)ccc1Cl	0.4	9.4	-19.6	-20.0	-0.8	17.0
CC1CCCC(C)N1C(=O)COC(=O)CNC(=O)c1sc2ccccc2c1Cl (stereo not given)	19.2*	4.0	-5.8	-16.5	-1.9	17.8
O=C1CC(c2cccnc2)c2cc3c(cc2N1)OCCO3 (stereo not given)	0.1	-8.8	39.1*	-5.7	-0.9	11.4
Cn1c(=O)c2c(nc(SCC(=O)N3CCc4ccccc4C3)n2C)n(C)c1=O	0.5	16.8	-5.2	-11.4	16.5*	7.9
CCN(c1ccccc1)S(=O)(=O)c1ccc(C(=O)NCC(c2cccs2)N(C)C)cc1 (stereo not given)	7.3	-23.7	36.0*	10.9	-5.1	-10.3
COc1ccc(C(=O)Nc2ccc(N3CCN(Cc4ccccc4)CC3)cc2)cc1	1.6	-7.4	8.5	8.1	-10.4	-4.2
Cc1cccc(CS(=O)(=O)Cc2ccc(C(=O)NCc3cccs3)o2)c1	27.5*	7.4	-10.6	5.2	5.8	1.7
COc1ccc(C2/C=C\CN(C(=O)C3CCCCC3)CC(=O)N2Cc2ccc(F)cc2)cc1 (stereo not given)	0.0	7.0	-3.6	10.0	-1.2	-8.7
O=C(Nc1cccc2ccccc12)N1CCc2ccccc2C1	-0.5	4.1	-1.1	-7.5	1.0	20.1
CCC(=O)Nc1ccc2c(c1)nc(CCN1CCN(c3ccccc3)CC1)n2C	-0.1	-21.0	42.8*	-23.5	-9.2	7.9
COc1cccc(C(CNC(=O)C(c2ccccc2)c2ccccc2)N(C)C)c1 (stereo not given)	0.7	-33.3	54.9*	-14.4	-11.7	-6.6
O=C(c1ccc2c(=O)n3c(nc2c1)CCCCC3)N1CCN(C(c2ccccc2)c2ccccc2)CC1	-0.4	-33.9	78.9*	10.8	-14.3	-29.4
Cc1ccc2[nH]c(C(=O)N3CCOCC3)cc2c1	-0.5	15.9	-19.2	-11.9	-2.4	25.1*
COc1ccc(S(=O)(=O)N2CCOCC2)cc1Br	4.0	8.8	-0.4	18.3	-5.8	-8.1
COc1ccc(C(=O)NCC(c2cccs2)N2CCc3ccccc32)cc1OC (stereo not given)	8.0	5.6	-2.2	-21.0	-1.1	23.9*
O=C(NCCc1ccccc1)C(=O)NC1CCCCC1	-0.1	4.2	-30.8	-5.5	-2.6	-15.1
